Experimental data reported in PubChem BioAssay (NCI).
About 83,000 compounds went through this panel and 20% of them were active in at least one assay; those are over-represented in the sample as a whole.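 Percent growth is the endpoint: 0 to 100 indicates growth inhibition (40 means 60% inhibition), 0 means no net growth, and negative values indicate cell death.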 Calls of active or inactive are those of the source. The calls were made as follows: active = growth percent below 10; inactive = the rest.

Tests used:
Assay in all cases: NCI-60 one-dose screen, 48 h (100 = growth as untreated, 0 = no growth, -100 = all killed)
[1] = test system: SK-MEL-2 melanoma; conditions: 10 µM unless noted
[2] = test system: EKVX NSCLC; conditions: 10 µM unless noted
[3] = test system: SN12C renal; conditions: 10 µM unless noted
[4] = test system: UO-31 renal; conditions: 10 µM unless noted
[5] = test system: TK-10 renal; conditions: 10 µM unless noted
[6] = test system: CAKI-1 renal; conditions: 10 µM unless noted
[7] = test system: A498 renal; conditions: 10 µM
[8] = test system: HL-60(TB) leukemia; conditions: 10 µM unless noted
[9] = test system: CCRF-CEM leukemia; conditions: 10 µM unless noted
[10] = test system: ACHN renal; conditions: 10 µM unless noted

Measured: growth

[Cl][Hg][n]1c(-c2ccco2)nc2ccccc21
inactive: [1] 93.5% | [2] 111% | [3] 94.8% | [4] 103% | [5] 124% | [6] 107% | [7] 114% | [8] 95.5% | [9] 89.9%

COC(=O)[C@@H](C)C[C@H](Cc1ccccc1)NC(=O)c1csc([C@@H](C[C@H](C(C)C)N(C)C(=O)[C@@H](NC(=O)[C@H]2CCCCN2C)c2ccc(F)cc2)OC(C)=O)n1
inactive: [1] 30.2% | [2] 29.8% | [3] 15.4% | [4] 35.2% | [10] 19.4% | [6] 14%
active: [7] -9.07% | [8] -42.6% | [9] 8.77%

Cc1ccc(S(=O)(=O)C(Cl)(Cl)Cl)cc1
inactive: [1] 97.5% | [2] 101% | [3] 98.7% | [4] 97.3% | [5] 89.5% | [6] 87.9% | [7] 103% | [8] 91.1% | [9] 82.7%

CN(C)C1C(=O)C(C(N)=O)=C(O)C2(O)C(=O)C3=C(O)c4c(O)cccc4C(C)(O)C3CC12.[Cl][Sb]([Cl])[Cl] (stereo not given)
active: [1] -7.83%
inactive: [2] 41% | [3] 41.8% | [4] 54.7% | [5] 42.4% | [6] 12.3% | [8] 31.4% | [9] 17%

C=COC(=O)CCN1CC1
inactive: [1] 115% | [2] 103% | [3] 102% | [4] 90.6% | [5] 110% | [7] 77.4% | [8] 92.3% | [9] 105%

COc1ccc(C(=O)c2cc(OC)c(OC)c(OC)c2)cc1OC(C)=O
active: [8] -37.1%
inactive: [1] 47.8% | [2] 68.7% | [3] 29.5% | [4] 39.6% | [5] 74.8% | [7] 49.8% | [9] 13.8%

CC(=O)ONc1ccc([N+](=O)[O-])c(C(F)(F)F)c1
inactive: [1] 102% | [2] 87.6% | [3] 107% | [4] 77.2% | [5] 112% | [7] 103% | [8] 90% | [9] 97.7%

O=[N+]([O-])c1cc([N+](=O)[O-])c(Nn2c3ccccc3c3ccccc32)c([N+](=O)[O-])c1
active: [1] -50.4% | [2] 6.19% | [3] 5.01% | [4] -3.91% | [5] 0.75% | [7] -43.2% | [8] -30.3% | [9] -0.784%

O=C(N/N=C\c1ccc(N(CCCl)CCCl)cc1Cl)c1cccnc1
active: [5] 6.39% | [7] -93.6%
inactive: [1] 27.2% | [2] 103% | [3] 79.2% | [4] 88% | [8] 91.8% | [9] 74.8%

CCCCN1CCCC[C@@H]1C(=O)N[C@H](C(=O)N(C)[C@H](CCc1nc(C(=O)N[C@@H](Cc2ccccc2)C[C@H](C)C(=O)OC)cs1)C(C)C)[C@@H](C)CC
inactive: [1] 24.8% | [2] 61.2% | [3] 77.6% | [4] 48% | [5] 69.2% | [7] 32.9% | [9] 61.6%

C[C@]12CCc3sc(-c4ccccc4O)nc3C1=CC[C@@H]1[C@@H]2CC[C@]2(C)C(=O)CC[C@@H]12
inactive: [1] 105% | [2] 99.7% | [3] 101% | [4] 85.8% | [5] 104% | [6] 83.5% | [8] 103% | [9] 118%

Clc1cccc(Cl)c1Cl
inactive: [1] 74.5% | [2] 95.7% | [3] 120% | [4] 85.3% | [5] 86.8% | [7] 107% | [8] 99.6% | [9] 96.4%

CC(=O)O[C@@H]1CC[C@]2(C)[C@H]3CC[C@]4(C)C(=O)CC[C@H]4[C@@H]3C[C@@H]3SC(N)=N[C@@]32C1
inactive: [1] 49.8% | [2] 78.3% | [3] 77.3% | [4] 79.3% | [5] 91.1% | [6] 61.1% | [7] 50.7% | [8] 44.5% | [9] 44.2%

CC12CCC3C(C=CC4=C(N)C(=O)CCC43C)C1CCC2=O (stereo not given)
active: [9] 6.62%
inactive: [1] 74.4% | [2] 98% | [3] 88.5% | [4] 64.6% | [5] 85.6% | [7] 99.2% | [8] 52.5%

OCCNC(Cc1ccccc1)c1ccc2c(c1)OCO2 (stereo not given)
inactive: [1] 72.2% | [2] 100% | [3] 98.8% | [4] 78.9% | [10] 106% | [6] 97.1% | [7] 86.5% | [8] 79.6% | [9] 111%

COC(=O)[C@]12CCC(C)(C)C[C@H]1[C@H]1C(=O)C[C@@H]3[C@@]4(C)C[C@@]5(CC(C)(C)[C@@H]4CC[C@@]3(C)[C@]1(C)CC2)OO[C@@](C)(C(F)(F)F)O5
inactive: [1] 92.3% | [2] 93.6% | [3] 92.4% | [4] 87.8% | [5] 95.7% | [6] 68.7% | [7] 78.2% | [8] 101% | [9] 94.8%

COc1ccc(N(CC(=O)NCCC[Te]c2ccccc2)C(=O)CCSC2=C(C)C(=O)c3ccccc3C2=O)cc1
active: [1] -49.6% | [2] -2.22% | [3] -8.2% | [4] -29.3% | [10] -51.4% | [6] -25.5% | [7] -32.2%

COc1ccc2nc(NC(=O)COc3cc(/C=C\c4cc(OC)c(OC)c(OC)c4)ccc3OC)sc2c1
active: [6] 6.25% | [7] -5.19%
inactive: [1] 16.7% | [2] 44.7% | [3] 45.3% | [4] 14.7% | [5] 23.6% | [9] 22.6%

COC(=O)[C@@H](C)C[C@H](Cc1ccccc1)NC(=O)c1csc([C@@H](C[C@H](C(C)C)N(C)C(=O)[C@H](C)NC(=O)[C@H]2CCCCN2C)OC(C)=O)n1
inactive: [1] 41.9% | [2] 53.6% | [3] 36% | [4] 66.4% | [5] 61.7% | [7] 56.4% | [9] 12.3%
active: [8] -19.6%

[Cl][Hg][c]1cc(Br)cc(Br)c1
inactive: [1] 41.3% | [2] 80% | [3] 24% | [4] 102% | [5] 121% | [7] 75.4%
active: [8] -27% | [9] 1.44%

CCOC(=O)CCN(C)C1=Nc2ccc(Cl)cc2C(c2ccccc2)=[N+]([O-])C1
inactive: [1] 93.5% | [2] 102% | [3] 98.5% | [4] 78.6% | [5] 91.4% | [7] 71.8% | [8] 91.3% | [9] 99.6%

CC1CCCC(C[N+](C)(C)C)C1=O (stereo not given)
inactive: [1] 117% | [2] 110% | [3] 92.5% | [4] 73.5% | [5] 106% | [6] 103% | [7] 101% | [8] 104% | [9] 95.2%

Oc1ccc2c3c1OC1[C@@H](O)CC[C@@]4(O)[C@@H](C2)N(CC2CCC2)CC[C@]314 (stereo not given in full)
inactive: [1] 118% | [2] 99.7% | [3] 103% | [4] 83.2% | [5] 106% | [7] 94.7% | [8] 102% | [9] 97.5%

CC[C@H](C)[C@H](NC(=O)[C@H]1CCCCN1C)C(=O)N(C)[C@H](CC(=O)c1nc(C(=O)N[C@@H](Cc2ccccc2)C[C@H](C)C(=O)O)cs1)C(C)C
active: [8] -7.69%
inactive: [1] 37.8% | [2] 91.5% | [3] 83.8% | [4] 88.6% | [5] 97.2% | [7] 73.4% | [9] 21.2%

COC(=O)[C@@H](C)C[C@H](Cc1ccccc1)NC(=O)c1csc([C@@H](C[C@H](C(C)C)N(C)C(=O)[C@@H](NC(=O)[C@H]2CCCCN2C)C(C)C)OC(C)=O)n1
active: [7] -7.32% | [8] -47.8% | [9] 0.404%
inactive: [1] 16.3% | [2] 29.6% | [3] 23.3% | [4] 42% | [6] 12.8%

C[C@]12CC[C@H]3[C@@H](C[C@@H]4SC(Nc5ccccc5)=N[C@@]45CC(O)CC[C@]35C)[C@@H]1CCC2O (stereo not given in full)
active: [9] 0.738%
inactive: [1] 51.7% | [2] 73.2% | [3] 10.1% | [4] 26.1% | [10] 36.8% | [6] 49% | [8] 15.7%

CCN(CC)CCOC(=O)C(OC(C)C)(c1ccccc1)c1ccccc1
inactive: [1] 88.2% | [2] 93.5% | [3] 106% | [4] 79.1% | [10] 104% | [6] 87.2% | [7] 72.6% | [8] 99.6% | [9] 102%

CCOC(=O)CCC(NC(=O)C(Cc1ccc(N(CCCl)CCCl)cc1)NC=O)C(=O)OCC (stereo not given)
active: [1] -64.3% | [3] 3.28% | [10] -33.9% | [8] 9.37%
inactive: [2] 55.4% | [5] 111% | [6] 10.5% | [7] 128% | [9] 17.6%

O=C(CC1(O)C(=O)Nc2ccccc21)c1ccc(C(=O)NCC2CCC3(CC2)OOC2(CCCCC2)OO3)cc1 (stereo not given)
inactive: [1] 70.7% | [2] 58.3% | [3] 74.4% | [10] 60.1% | [6] 39.5% | [7] 93.7% | [8] 31.7%
active: [4] -77.2% | [9] 7.85%
